PubChem BioAssay AID540275 (National Center for Advancing Translational Sciences (NCATS), 2011)
Out of some 320,000 compounds screened, about 620 (0.19%) were called active. Another 6% or so got no clear call; they are omitted. The sample holds actives, similar compounds and a random draw of the others, so the mix is not that of the screen. Cut-off read from the data, not from the text of the source: active = activation above about 80%; inconclusive = between about 30% and that limit; inactive = weaker than that.

Biological target: Transient receptor potential cation channel subfamily V member 1 (Homo sapiens) (UniProt Q8NER1)
Sequence (Q8NER1 whole entry, looked up): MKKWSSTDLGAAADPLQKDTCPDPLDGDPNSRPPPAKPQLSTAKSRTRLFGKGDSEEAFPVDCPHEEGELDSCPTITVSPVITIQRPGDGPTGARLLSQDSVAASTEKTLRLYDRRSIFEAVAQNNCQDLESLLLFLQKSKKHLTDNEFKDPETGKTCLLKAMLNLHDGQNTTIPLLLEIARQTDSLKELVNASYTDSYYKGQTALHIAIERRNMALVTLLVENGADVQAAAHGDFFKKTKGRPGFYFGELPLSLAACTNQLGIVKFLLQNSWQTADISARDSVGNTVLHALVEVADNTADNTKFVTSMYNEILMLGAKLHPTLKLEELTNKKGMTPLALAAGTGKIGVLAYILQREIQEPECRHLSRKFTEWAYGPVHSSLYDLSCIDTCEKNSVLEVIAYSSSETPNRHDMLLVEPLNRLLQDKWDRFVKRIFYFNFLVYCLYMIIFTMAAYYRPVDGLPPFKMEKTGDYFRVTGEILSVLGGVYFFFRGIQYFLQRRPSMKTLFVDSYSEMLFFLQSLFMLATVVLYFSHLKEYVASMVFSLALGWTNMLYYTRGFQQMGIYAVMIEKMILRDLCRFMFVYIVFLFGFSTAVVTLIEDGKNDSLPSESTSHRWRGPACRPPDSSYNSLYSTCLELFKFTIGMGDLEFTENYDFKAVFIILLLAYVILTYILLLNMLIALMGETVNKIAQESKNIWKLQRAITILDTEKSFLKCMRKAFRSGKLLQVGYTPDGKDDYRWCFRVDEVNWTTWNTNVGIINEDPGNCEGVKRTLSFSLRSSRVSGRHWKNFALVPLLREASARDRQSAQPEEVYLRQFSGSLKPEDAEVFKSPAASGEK
Experiment: HTS Assay for Compounds that Act as Agonists of the Vanilloid Receptor 1; note: 0% is about no effect
Settings: TRPV1-expressing cells, Fluo-8 calcium influx, agonist mode; at 8.33 µM; active compounds read high
Procedure, shortened: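 Fluo-8 calcium influx in TRPV1-expressing cells, kinetic read (ex 480/em 520 nm). Compound added and read 3 min for agonist activity, followed by capsaicin at EC20 final and 2 min further read for enhancement.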

Question: With `COc1cccc(C(=O)Nc2nc3ccc(S(C)(=O)=O)cc3s2)c1` as the compound, how does the activation read?
Answer: -1.41% (inactive)

Question: How did the activation turn out when `O=C1NCCn2nc3ccccc3c21` was run?
Answer: -1.33% (inactive)

Question: How did the activation turn out when `O=C(c1cc(COc2cccc(C(F)(F)F)c2)on1)N1CCSCC1` was run?
Answer: 81.1% (active)

Question: With `Cc1ccccc1S(=O)(=O)N1[C@@H](c2cccc(Cl)c2)C(C(=O)O)=CC[C@H]1c1ccc(Cl)cc1` as the compound, how does the activation read?
Answer: -4.35% (inactive)

Question: `CCCn1c(N)c(N(CCOC)C(=O)C2CCCC2)c(=O)[nH]c1=O` was tested. Which activation did it give?
Answer: 1.46% (inactive)

Question: `CCOc1cc(/C=C/C(=O)OCC(=O)NCCN2C(=O)CSC2=O)ccc1OCC(C)C` was tested. Which activation did it give?
Answer: 3.05% (inactive)

Question: Which activation does the source give for `CCCC(NCC(=O)Nc1ccccc1C(=O)NC1CC1)c1ccccc1` (stereo unspecified) here?
Answer: 21.8% (inactive)

Question: For `COc1ccc(-c2c(-c3cc(OC)cc(OC)c3)n(C)c3ccc(-c4ccn[nH]4)cc23)cc1`, which activation is on record?
Answer: -1.55% (inactive)

Question: `Cc1ccc(NC(=O)CCCNC(=O)c2ccc(Cl)cc2)cc1S(=O)(=O)N1CCCCC1` was tested. Which activation did it give?
Answer: 6.66% (inactive)

Question: Which activation does the source give for `O=C(NCc1ccccc1CN1CCCC1)c1cccc(S(=O)(=O)Nc2ccc(F)cc2)c1` here?
Answer: 2.73% (inactive)

Question: For `CSCCC(NC(=O)c1ccco1)C(=O)NCCc1ccc(F)cc1` (stereo unspecified), which activation is on record?
Answer: 0.184% (inactive)

Question: How did the activation turn out when `Cc1cc(C)n2nc(C(=O)Nc3cccc(S(=O)(=O)N4CCOCC4)c3)nc2n1` was run?
Answer: 0.0473% (inactive)

Question: `Cc1nc(-c2ccc(F)cc2)c(CC(=O)N(C)CC(=O)Nc2c(C)cccc2C)s1` was tested. Which activation did it give?
Answer: -1.54% (inactive)

Question: `C/C(=N\NC(=O)c1cccc(N2CCCC2=O)c1)c1ccc(N)cc1` was tested. Which activation did it give?
Answer: -0.551% (inactive)

Question: `O=C(COc1ccccc1Cl)N1N=C(c2cccs2)CC1c1ccco1` (stereo unspecified) was tested. Which activation did it give?
Answer: 17.2% (inactive)

Question: How did the activation turn out when `Cc1ccc(C(=O)NCCNC(=O)c2ccccc2)cc1` was run?
Answer: 12.5% (inactive)

Question: `CCc1ccc(C(=O)N2CCN(S(=O)(=O)c3sc(C(=O)O)c(C)c3C(=O)O)CC2)cc1` was tested. Which activation did it give?
Answer: 0.16% (inactive)

Question: Which activation does the source give for `CC(NC(=O)COC(=O)c1cc(=O)[nH]c2ccccc12)c1ccccc1` (stereo unspecified) here?
Answer: 3.95% (inactive)

Question: `Cc1cc(C(=O)COc2ccccc2Cl)c(C)n1C1CC1` was tested. Which activation did it give?
Answer: 26.9% (inactive)

Question: `CCN(CC)S(=O)(=O)c1ccc(N2CCOCC2)c(NC(=O)C(C)Oc2ccc(F)cc2)c1` (stereo unspecified) was tested. Which activation did it give?
Answer: 25.5% (inactive)

Question: With `Cc1ccc(NC(=O)c2cc3ccccc3o2)cc1` as the compound, how does the activation read?
Answer: 102% (active)

Question: Which activation does the source give for `CCOc1ccc(CCNC(=O)Nc2ccccc2)cc1OCC` here?
Answer: 91.3% (active)

Question: Which activation does the source give for `CCOc1cc(NC(=O)Nc2ccccc2)c(OCC)cc1NC(=O)CC` here?
Answer: 3.84% (inactive)

Question: `Cc1nc2c(c(=O)n1Cc1ccco1)c1nc3ccccc3nc1n2Cc1ccccc1` was tested. Which activation did it give?
Answer: 1.97% (inactive)

Question: How did the activation turn out when `Cc1ccc(C(CC(=O)O)NC(=O)c2ccc(S(=O)(=O)N3CCCC3)cc2)cc1` (stereo unspecified) was run?
Answer: -0.421% (inactive)

Question: How did the activation turn out when `O=C1NCC(=O)N(Cc2ccccc2)/C1=C/c1ccccc1` was run?
Answer: 6.12% (inactive)

Question: `CCCCc1ccc(NS(=O)(=O)c2cccc(C(=O)N3CCCN(C)CC3)c2)cc1` was tested. Which activation did it give?
Answer: -2.57% (inactive)

Question: Which activation does the source give for `Cc1ccc(C2=NN(C)c3nc4ccccc4n3C2)cc1` here?
Answer: 84.2% (active)

Question: `CCCCN(C(=O)c1ccc2ccccc2c1)c1c(N)n(CCCC)c(=O)[nH]c1=O` was tested. Which activation did it give?
Answer: -2.14% (inactive)

Question: Which activation does the source give for `COc1cc(OC)c(N2CC(C(=O)Nc3cc(Cl)ccc3N3CCOCC3)CC2=O)cc1Cl` (stereo unspecified) here?
Answer: 1.31% (inactive)

Question: For `O=C(O)c1ccc(N/N=C/c2cn(-c3ccccc3)nc2-c2cccs2)cc1`, which activation is on record?
Answer: -2.97% (inactive)

Question: With `CCc1nc(C)ccc1OCC(=O)N(CC)CC` as the compound, how does the activation read?
Answer: 2.63% (inactive)

Question: How did the activation turn out when `Cc1ccc(NC(=O)c2cccc(S(=O)(=O)N3CCCc4ccccc43)c2)nc1` was run?
Answer: 21.4% (inactive)

Question: `CO[C@H]1[C@@H]2C=CO[C@@H](O[C@H]3O[C@@H](CO)[C@H](O)[C@@H](O)[C@@H]3O)[C@@H]2[C@@]2(CO)O[C@@H]12` was tested. Which activation did it give?
Answer: -3.6% (inactive)

Question: For `CC(C)(C)C(=O)CSc1ccc(S(=O)(=O)N2CCCC2)cn1`, which activation is on record?
Answer: 0.185% (inactive)

Question: `Cc1ccc(O)c(CNc2nc3ccccc3n2C)c1` was tested. Which activation did it give?
Answer: 1.21% (inactive)

Question: With `Cc1ccc2nc(-c3ccccn3)cc(C(=O)Nc3ccc4c(c3)OCO4)c2c1` as the compound, how does the activation read?
Answer: 90.2% (active)

Question: How did the activation turn out when `O=C(Nc1ccc(F)cc1)c1cc2c(s1)CCCC2` was run?
Answer: 87.7% (active)

Question: With `CC(C)N(C(=O)CN1CCN(S(=O)(=O)c2ccc(Br)s2)CC1)C(C)C` as the compound, how does the activation read?
Answer: 17.4% (inactive)

Question: For `O=C(NC1CCCC1)c1cc(-c2ccccc2)on1`, which activation is on record?
Answer: 22.2% (inactive)

Question: Which activation does the source give for `CC(C)N(Cc1nnc(-c2ccccc2Br)o1)C(=O)c1cc(Cl)nc2ccccc12` here?
Answer: 9.24% (inactive)

Question: `COc1ccccc1Nc1cc(C(=O)NCCCN(C)C2CCCCC2)c2ccccc2n1` was tested. Which activation did it give?
Answer: 5.29% (inactive)

Question: For `COc1ccc(C(=O)OCC(=O)c2cc(C)n(CC3CCCO3)c2C)cc1[N+](=O)[O-]` (stereo unspecified), which activation is on record?
Answer: -3.97% (inactive)

Question: With `COc1cccc(NC(=S)NCCCN2CCOCC2)c1` as the compound, how does the activation read?
Answer: -6.52% (inactive)

Question: `CCC1CCC2(CC1)NC(=O)N(CC(=O)Nc1ccc(OC)cc1)C2=O` (stereo unspecified) was tested. Which activation did it give?
Answer: 9.09% (inactive)

Question: For `Cc1cccc(C(=O)Nc2ccc3c(c2)C(=O)N(CC(C)C)C3=O)c1`, which activation is on record?
Answer: 80.9% (active)

Question: Which activation does the source give for `Cc1onc(C(=O)NN)c1-c1csc(COc2ccccc2)n1` here?
Answer: 2.64% (inactive)

Question: For `COc1cc(OC)cc(-c2c(-c3cccs3)c3cc(-c4ccc(OC)cc4F)ccc3n2C)c1`, which activation is on record?
Answer: -2.36% (inactive)

Question: For `O=C(c1ccc(Cl)c(S(=O)(=O)N2CCCCCC2)c1)N1CCN(c2ccc(O)cc2)CC1`, which activation is on record?
Answer: 13.5% (inactive)

Question: How did the activation turn out when `CCOC(=O)[C@@H]1[C@H]2COc3cc(OC)ccc3[C@H]2N2C(=O)N(c3ccc(F)cc3)C(=O)[C@]12C` was run?
Answer: -1.09% (inactive)

Question: For `CC1(C)O[C@@H]2[C@H](O1)[C@@H](COS(=O)(=O)O)O[C@H]2n1ccc(=O)[nH]c1=O`, which activation is on record?
Answer: -5.53% (inactive)

Question: With `COc1ccc([C@H]2CC(=O)C=C(/C=C/c3ccc(Cl)cc3)C2)cc1` as the compound, how does the activation read?
Answer: 6.1% (inactive)

Question: Which activation does the source give for `Cc1ccc2nc(-c3ccncc3)cc(C(=O)Nc3ccc4c(c3)OCCO4)c2c1` here?
Answer: -2.26% (inactive)

Question: Which activation does the source give for `CCN(c1ccccc1)S(=O)(=O)c1cccc(C(=O)NCc2ccccc2CN2CCOCC2)c1` here?
Answer: 10.7% (inactive)

Question: With `Oc1ccc(Cl)cc1C1C=C(c2ccc3c(c2)OCO3)NC(c2c(F)cccc2Cl)N1` (stereo unspecified) as the compound, how does the activation read?
Answer: 2.17% (inactive)

Question: `Cc1ccc(C(=O)NCC(c2cccs2)N(C)C)cc1S(=O)(=O)N1CCOCC1` (stereo unspecified) was tested. Which activation did it give?
Answer: 10.3% (inactive)
